# The sample as a whole holds a higher share of hits than the screen did.
# 14-3-3g Raf: modulators of human 14-3-3 gamma - Raf peptide interaction; P61981; FP, 14-3-3gamma / TMR-pS259-Raf peptide binding; inhibition, % at 40 µM; 160,000 compounds, 0.19% hits; AID 422; in the data active means inhibition above about 30%
# Target sequence (P61981 whole entry, looked up): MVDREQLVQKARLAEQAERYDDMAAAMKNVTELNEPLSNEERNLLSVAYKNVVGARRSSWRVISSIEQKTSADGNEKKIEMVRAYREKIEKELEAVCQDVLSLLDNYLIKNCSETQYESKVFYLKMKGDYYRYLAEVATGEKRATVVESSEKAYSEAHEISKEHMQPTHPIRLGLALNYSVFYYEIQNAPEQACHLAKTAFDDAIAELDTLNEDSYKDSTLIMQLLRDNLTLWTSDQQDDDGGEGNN
# Numbers stand for hits; - = inactive; + = active, no number; ! = not confirmed by another sample.
SMILES,14-3-3g Raf
COc1cc(Cl)c(C)cc1NC(=O)Cc1c(C(=O)O)[nH]c2ccc(Cl)cc12,-
CCN(CC)S(=O)(=O)c1ccc(F)c(C(=O)Nc2ccccc2C(F)(F)F)c1,-
Cc1ccc(NC(=O)CN(c2cccc(C)c2C)S(=O)(=O)c2ccccc2)cc1,-
OC(CN1CCOCC1)CN1CCOCC1,-
O=C(NC1CCCCCC1)c1c(O)c2ccccc2[nH]c1=O,-
O=C(NCc1ccccn1)c1ccc(CS(=O)(=O)Cc2ccc(Cl)cc2)o1,-
COC(=O)c1c(NC(=O)c2cccc(Br)c2)sc(C)c1C,-
CC1=CC(C#N)(C#N)C(C#N)(C#N)C(c2ccccc2)N1 (centres undefined),73
Cc1c(Cl)c(C)c([N+](=O)[O-])c(O)c1C=Nc1ccc(Br)cc1,-
COc1ccc(N2C(=O)CCC(C(=O)NCCN(C)C)C2c2ccc(F)cc2)cc1 (centres undefined),-
CCOC(=O)N1CCC(NC(=O)CSCc2nc(-c3ccc(OC)c(OC)c3)oc2C)CC1,60.7
CCn1cc(C(=O)NC2CCCCC2)c(=O)c2cc(S(=O)(=O)N3CCCCCC3)ccc21,-
Cc1cccc(Cn2c(SCC(=O)c3ccccc3)nc3c2c(=O)n(C)c(=O)n3C)c1,-
Cc1cc(OCC(=O)Nc2ccc(F)cc2)ccc1Cl,-
COc1ccccc1N1CCN(S(=O)(=O)c2ccccc2C)CC1,-
O=c1nc2sc3[nH]c(=O)sc3cc-2s1,150
CCc1ccccc1N(CC)C(=O)c1cc2cc3ccc(OC)cc3nc2o1,176.8
Cc1ccc(C=Nc2sc3c(c2C#N)CCC3)cc1,-
CCC(C)C(=O)Nc1ccc(NC(=O)C(C)CC)c([N+](=O)[O-])c1 (centres undefined),-
CSc1ccc(-c2nc3ncccn3c2Nc2ccccc2C)cc1,-
COCCCNc1nc2c(c(=O)[nH]c(=O)n2C)n1Cc1cccc(C)c1,-
O=C1CCCC2=C1C(c1ccc(OCc3ccccc3Cl)cc1)C1=C(CCCC1=O)N2,-
O=C(Oc1ccc(OC(=O)c2cccnc2)cc1)c1cccnc1,-
CSc1nnc2c(n1)OC(c1ccccc1C)Nc1ccc(Br)cc1-2 (centres undefined),48.6
CC1(C)CC(=O)c2sc(N3CCCCC3)nc2C1,-
SMILES,14-3-3g Raf
NC(=O)c1c(NC(=O)c2ccc(Cl)cc2)sc2c1CCCC2,40.5
Cc1cc(NS(=O)(=O)c2ccc(NC(=O)CCC(=O)O)cc2)no1,37
Cc1cc(NS(=O)(=O)c2ccc(NC(=O)CCN3C(=O)c4ccccc4C3=O)cc2)no1,-
Cc1nnc(N2C(=O)C(O)=C(C(=O)c3cccs3)C2c2cccc(Oc3ccccc3)c2)s1 (centres undefined),-
NC(=O)c1ccccc1NC(=O)CSc1nc2ccccc2o1,-
N#Cc1c(N=Cc2ccc([N+](=O)[O-])cc2)sc2c1CCC2,135
CSc1nnc2c(n1)OC(C1CC=C(C)CC1C)Nc1ccccc1-2 (centres undefined),83
O=[N+]([O-])c1nn(-c2ccc3c(c2)OCCO3)n(O)c1=NCCc1ccccc1,-
O=C(O)C1CCCCC1C(=O)Nc1cccc([N+](=O)[O-])c1 (centres undefined),-
COc1cccc(C(=O)Oc2c(S(=O)(=O)c3ccc(C)cc3)c(C)nn2C(C)(C)C)c1,-
Cc1c(C(=O)Nc2cccc(C(F)(F)F)c2)cccc1[N+](=O)[O-],-
C=CCSc1nnc2c(n1)OC(c1cccc(F)c1)Nc1ccccc1-2 (centres undefined),-
CSc1nnc2c(n1)OC(c1ccccc1Br)Nc1ccccc1-2 (centres undefined),41
CCC1CCC(C(=O)NC(C(=O)NCc2cccs2)C(C)C)CC1 (centres undefined),-
Nc1nnc(SCc2ccc(C(=O)O)cc2)s1,-
COC(=O)Cn1cc(C(=O)C2CC2)c2ccccc21,50
C=CCSc1nnc2c(n1)OC(c1ccccc1C)Nc1ccccc1-2 (centres undefined),-
CCc1ccc(NC(=O)c2oc(=O)c3ccccc3c2-c2ccc(C)cc2)cc1,-
CCOc1ccc2[nH]c(=O)c(CN(Cc3ccccc3)C(=O)N3CCCC3)cc2c1,-
CCOc1ccc2[nH]c(=O)c(CN(C(=O)N3CCOCC3)C3CC3)cc2c1,-
O=C(O)c1ccc(NC2=C(N3CCOCC3)C(=O)c3ccccc3C2=O)cc1,56
COc1ccc2cc3cc(C(=O)NC(C)CCc4ccccc4)sc3nc2c1 (centres undefined),-
O=c1cc(CNC2CCCCC2)c2ccccc2[nH]1,-
Cc1cccc(Nc2nnc(-c3cc4c(CO)cnc(C)c4oc3=O)s2)c1,-
COc1cc(C)c(C)cc1S(=O)(=O)N1CCCCC1c1cccnc1 (centres undefined),31.3
SMILES,14-3-3g Raf
CCOC(=O)C1=C(C)NC(C)=C(C(=O)OC)C1c1cccc([N+](=O)[O-])c1 (centres undefined),-
CCN(CC)C(=O)c1sc2ncnc(N3CCc4ccccc4C3)c2c1C,-
C=CCSc1nnc2c(n1)OC(c1cccc(O)c1)Nc1ccccc1-2 (centres undefined),-
CCCn1c(=S)[nH]c2cc(C(=O)NCc3ccco3)ccc2c1=O,-
CC(C)(CC(=O)OCC(=O)c1ccccc1)CC1=NS(=O)(=O)c2ccccc2N1,-
Cn1c(=O)c2c(SCC(=O)N3CCCCCC3)nc(-c3ccco3)nc2n(C)c1=O,-
COc1ccc(/C(O)=C2/C(=O)C(=O)N(CCCN(C)C)C2c2ccc(Cl)cc2)cc1OC (centres undefined),-
Cc1cc(OC(C)C)nc(N2CCOCC2)n1,-
COc1ccc(-c2nc(CSCC(=O)NCC3CCCO3)c(C)o2)cc1OC (centres undefined),-
O=C(CCNS(=O)(=O)c1ccc(Cl)cc1)NCc1cccnc1,-
Cc1cc(=O)oc(C)c1C(=O)NCc1ccccc1Cl,-
CCOc1ccccc1Nc1nc(-c2cccs2)cs1,-
NC(=O)c1c(NC(=O)c2ccccc2Cl)sc2c1CCCC2,-
NC(=O)c1c(NC(=O)c2ccc(F)cc2)sc2c1CCCC2,-
C=CCOc1cccc(C2Nc3ccccc3-c3nnc(SCC=C)nc3O2)c1 (centres undefined),140
COc1ccc(C(C)=O)c2c(O)cccc12,-
CCc1cccc(NC(=O)c2cc3cc4ccc(OC)cc4nc3o2)c1,-
CCc1ccc2nc(Nc3nc4c(c(=O)[nH]3)CCCC4)nc(C)c2c1,-
O=C1c2ccccc2-c2c(NC3CCCCC3)c(=O)[nH]c3cccc1c23,+
Nc1cc(-c2ccco2)no1,-
CCSc1nnc2c(n1)OC(c1ccccc1Cl)Nc1ccccc1-2 (centres undefined),98.3
CSc1nnc2c(n1)OC(c1ccc(C)cc1)Nc1ccccc1-2 (centres undefined),-
O=C(O)C1CCCN1S(=O)(=O)c1ccc(F)cc1 (centres undefined),-
c1ccc2oc(-c3ccc(NCc4ccc5c(c4)OCO5)cc3)nc2c1,-
CCOC(=O)c1ccc(NC(=O)CN2CCN(c3ccccc3)CC2)cc1,-
SMILES,14-3-3g Raf
C=CCOc1cccc(C2Nc3ccccc3-c3nnc(SC)nc3O2)c1 (centres undefined),134
CCCOc1ccc(/C(O)=C2/C(=O)C(=O)N(CCN(C)C)C2c2ccc(O)c(OC)c2)cc1 (centres undefined),-
CC1(C)CC(=O)C=C(N2CCN(C3=CC(=O)CC(C)(C)C3)CC2)C1,-
O=C(c1ccc(F)cc1)N1CCC(O)(c2cccnc2)CC1,-
CCCC(=O)c1cn(CC(=O)OC)c2ccccc12,-
O=C(CSc1ccc2c3c(cccc13)C(=O)c1ccccc1-2)Nc1ccccc1,-
CCN(CC)C(=O)Cn1cnc2sc(C(=O)Nc3cc([N+](=O)[O-])ccc3OC)c(C)c2c1=O,-
CCC1=C(C)C(c2ccccc2)NC(=S)N1 (centres undefined),-
CCn1cc(C(=O)NCc2ccccn2)c(=O)c2cc(S(=O)(=O)N3CCCCC3)ccc21,119
